Records with an inconclusive call do not appear. Activity calls are given as the source filed them. Calls come from the whole dose curve; as a rule, active = well fitted inhibition curve with a large enough effect in the repeat runs; inconclusive = weak or mixed curves; inactive = no such curve, though single readings can be large or run the other way.
Potency is the fitted concentration of half-maximal effect.

The target in this experiment is Cytochrome P450 2C9 (Homo sapiens) (UniProt P11712). Kind of experiment: Cytochrome P450 family 2 subfamily C member 9 (CYP2C9) small molecule antagonists: luciferase biochemical (cell-free) qHTS assay (AID 1645842). Note: nearly all actives have a fitted effect of over 55% in size. The conditions noted are these: P450-Glo CYP2C9 enzyme assay, luciferin luminescence; series mostly up to 57.4 µM. The method, boiled down: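 P450-Glo CYP2C9 system: proluciferin substrate with enzyme in mix containing 0.4% BSA, 10 min at room temperature, then NADPH regeneration solution added and incubated 1 h at 37C. Detection reagent stopped reaction; luminescence read after 20 min as RLU.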
Chain of Cytochrome P450 2C9 (Homo sapiens) (P11712 whole entry, looked up): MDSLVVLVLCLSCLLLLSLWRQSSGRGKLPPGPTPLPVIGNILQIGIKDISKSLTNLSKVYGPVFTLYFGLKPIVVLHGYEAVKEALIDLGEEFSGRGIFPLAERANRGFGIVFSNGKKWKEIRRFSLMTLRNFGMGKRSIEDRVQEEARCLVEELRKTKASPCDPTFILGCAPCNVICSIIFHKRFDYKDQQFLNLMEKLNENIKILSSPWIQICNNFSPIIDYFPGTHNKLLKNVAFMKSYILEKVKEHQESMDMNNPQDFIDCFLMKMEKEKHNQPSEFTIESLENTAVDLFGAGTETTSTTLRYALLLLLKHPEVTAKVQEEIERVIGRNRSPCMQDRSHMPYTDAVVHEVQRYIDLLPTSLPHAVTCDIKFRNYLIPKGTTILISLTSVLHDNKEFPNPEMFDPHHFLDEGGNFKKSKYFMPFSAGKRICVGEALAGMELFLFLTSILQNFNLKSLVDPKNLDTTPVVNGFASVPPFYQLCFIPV
In general terms: Quantitative high-throughput screening tests each substance at several concentrations.
For the molecule `COc1ccccc1CNC(=O)CCC1N=C2c3ccccc3N=C(SCC(=O)NCCc3ccc(OC)c(OC)c3)N2C1=O` (stereo not given), the Potency was 0.301 µM (active). The value for `CCOCCCNC(=O)CCC(=O)NNc1nc2ccccc2c2nc(-c3ccccc3)nn12` was 3.38 µM (active); that for `Cc1ccc2ccc(C(Nc3ccccn3)c3ccccc3)c(O)c2n1` (stereo not given) was 2.68 µM (active); that for `CCn1cc(/C=C(\NC(=O)c2ccc(C)cc2)C(=O)NCCCn2ccnc2)c2ccccc21` was 1.34 µM (active). With `COc1ccc(NC(=O)CSc2nc3ccccc3n2Cc2cccc(OC)c2)cc1`, the Potency was 2.68 µM (active). As for `CCOC(C(=O)N(C)CCN(C)CCc1ccccc1)(c1ccccc1)c1ccccc1`, the Potency is 6.01 µM (active).

Consider `Cc1cccc(N2CCN(C(=O)CCC(=O)NNc3nc4ccccc4c4nc(C)nn34)CC2C)c1` (stereo not given), for which the Potency is 9.52 µM (active). The value for `CCOc1cc(C(Nc2cc(C)ccn2)c2ccc3cccnc3c2O)ccc1OC` (stereo not given) was 12.6 µM (active).

On to `COc1ccc(NC(=O)CSc2ncc(-c3ccc(Cl)cc3)[nH]2)cc1OC`, for which the Potency is 0.849 µM (active).

Turning to `COc1ccc(CNC(=O)Cn2c(SCC(=O)Nc3ccc(C)c(C)c3)nc3ccccc32)cc1`, the Potency is 2.39 µM (active). Regarding `COc1ccc(-c2cn3cccnc3n2)cc1NC(=O)COc1ccccc1`, the Potency was 4.77 µM (active). On to `CCc1ccc(C2=CC(c3c(F)cccc3Cl)n3c(nc4ccccc43)N2)cc1` (stereo not given), for which the Potency was 5.35 µM (active). The value for `Cc1ccccc1C(=O)Nc1sc2c(c1C(=O)O)CCC(C(C)(C)C)C2` (stereo not given) was “inactive”. Consider `Cc1ccccc1C(=O)Nc1cccc(-c2nc3cccnc3s2)c1`, for which the Potency is 6.74 µM (active).

For the molecule `Cc1cccc(Cn2c(SCc3ccc(C(=O)N4CCC(C)CC4)cc3)nc3ccncc32)c1`, the Potency was 4.77 µM (active). The value for `CCOc1ccc(CCNC(=O)CCCn2nc(C)c3sc4ccccc4c3c2=O)cc1OCC` was 2.68 µM (active); that for `COc1cc(NC(=O)CSc2nc3ccccc3nc2Cc2ccccc2OC)cc(OC)c1` was 0.301 µM (active); that for `C=C1CC[C@H](O)C/C1=C\C=C1/CCCC2(C)C1CCC2C(C)CCCC(C)C` (stereo not given in full) was 23.9 µM (active). The entry for `Cc1cccc(Cc2c(C)nc3c(-c4ccccc4)c(C)[nH]n3c2=O)c1` is “inactive”; for `OC[C@@H](O)C(O)[C@@H](O)CO` (stereo not given in full) it is “inactive”. The value for `Nc1ccn(C2O[C@H](CO)[C@@H](O)[C@@H]2O)c(=O)n1` (stereo not given in full) was “inactive”; that for `CC1=C(C(=O)Nc2cccc(-c3ccn[nH]3)c2)C(c2ccccc2Cl)N=C(Nc2nc3ccccc3o2)N1` (stereo not given) was 0.477 µM (active); that for `Cc1cncn1CCc1nc2c3ccccc3nc(SCC(=O)Nc3cccc(Cl)c3)n2n1` was 0.425 µM (active). In the case of `Cc1ccccc1CNC(=O)CCCn1c(=O)c2cccn2c2ccccc21`, the Potency is 9.52 µM (active).

For the molecule `C=CC(C)(O)CCC=C(C)CCC=C(C)C` (stereo not given), the Potency is 21.3 µM (active).

(Values after PubChem BioAssay (NCATS).)
